Values joined by “and” are separate entries in the source; they are usually repeats but may differ in a detail not shown here. Equal values may be shown once. Results filed as inconclusive are left out. Some compounds were tested as several samples or in several runs, with calls that do not always agree. Active and inactive are the calls of the source. The calls were made as follows, unless noted: active = hit-call score of the fitted dose curve at least 0.9, where 1 is the maximum; inactive = score below 0.9.

From PubChem BioAssay (EPA / NIEHS) come the findings set out here.

A short description of assay [1]: ATG_TCF_b_cat_CIS: Attagene CIS-FACTORIAL HepG2 Assay for human T-Cell-Factor with beta-catenin (TCF/b-cat) (AID 2282965). The note with it: HepG2 TCF/beta-catenin cis-reporter transcription, actives raise or lower the signal. The method, boiled down:
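HepG2 cells transiently transfected with cis-promoter-driven multiplexed reporter units; reporter mRNA measured 24 h after dosing by RT-PCR, FAM labelling, HpaI digestion and capillary electrophoresis. Bidirectional fitting relative to DMSO baseline.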

The nature of assay [2]: ATG_TAL_CIS: Attagene CIS-FACTORIAL HepG2 Assay for human TAL Basal Promoter (AID 2282966).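 Also: background control endpoint measuring basal TAL promoter reporter mRNA not a specific factor.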 To be noted: HepG2 Attagene cis-factorial TAL promoter reporter; actives raise or lower the signal. In outline:
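HepG2 cells transiently transfected with multiplexed cis-promoter reporter units, dosed 24 h. Reporter mRNA quantified by RT-PCR, 6-FAM labelling, HpaI digestion and capillary electrophoresis; TAL basal promoter serves as background control, fitted bidirectionally versus DMSO.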

Assay [3] can be described thus: ATG_TGFb_CIS: Attagene CIS-FACTORIAL HepG2 Assay for human Transforming Growth Factor (TGF) (AID 2282967). To be noted: HepG2 Attagene CIS TGFb reporter, mRNA transcription; actives raise or lower the signal. The method, boiled down:
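After a 24-hour incubation with compound, transfected HepG2 cells were lysed for RNA; reporter cDNA was amplified, fluorescently end-labeled and separated by CE. DMSO served as baseline for bidirectional fits.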

The nature of assay [4]: ATG_VDRE_CIS: Attagene CIS-FACTORIAL HepG2 Assay for human Vitamin D Receptor Element (VDRE) (AID 2282968). To be noted: HepG2 VDRE cis-reporter transcription, actives raise or lower the signal. In outline:
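Cell-based multiplexed reporter format in human liver HepG2 cells, 24 h post-dose. Fluorescence from capillary electrophoresis of reporter cDNA gives the signal, with DMSO as negative control and baseline.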

The target of assay [5] is Nuclear receptor subfamily 1 group I member 3 (Homo sapiens) (UniProt Q14994). Kind of assay: ATG_CAR_TRANS: Attagene TRANS-FACTORIAL HepG2 Assay for human Constitutive Androstane Receptor (CAR) (AID 2282969; active = hit-call score of the fitted dose curve at least 0.9, where 1 is the maximum;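 also: activators raise reporter mRNA above DMSO so AC50 marks induction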). To be noted: HepG2 Attagene TRANS-FACTORIAL CAR reporter. In outline: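 HepG2 cells transiently transfected with GAL4-UAS reporter units; TRANS format reads activity of exogenous chimeric NR-Gal4 protein. After 24 h dosing, reporter mRNA quantified by RT-PCR, 6-FAM labelling and capillary electrophoresis; gain of signal fitted against DMSO.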
Sequence of Nuclear receptor subfamily 1 group I member 3 (Homo sapiens) (Q14994 whole entry, looked up, the tested form may be a part): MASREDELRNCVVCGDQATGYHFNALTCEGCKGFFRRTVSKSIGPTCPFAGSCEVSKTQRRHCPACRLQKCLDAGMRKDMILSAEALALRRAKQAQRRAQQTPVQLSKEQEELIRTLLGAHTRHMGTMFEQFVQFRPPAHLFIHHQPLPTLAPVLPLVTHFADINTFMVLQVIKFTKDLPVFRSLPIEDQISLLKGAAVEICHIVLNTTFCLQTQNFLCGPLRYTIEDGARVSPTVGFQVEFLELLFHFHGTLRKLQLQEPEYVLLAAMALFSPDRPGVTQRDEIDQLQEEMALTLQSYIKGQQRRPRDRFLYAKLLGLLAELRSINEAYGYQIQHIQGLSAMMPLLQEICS

The target of assay [6] is Estrogen receptor (Homo sapiens) (UniProt P03372). Kind of assay: ATG_ERa_TRANS: Attagene TRANS-FACTORIAL HepG2 Assay for human Estrogen Receptor alpha (ERa) (AID 2282970; active = hit-call score of the fitted dose curve at least 0.9, where 1 is the maximum). To be noted: HepG2 Attagene TRANS ERa GAL4 reporter, mRNA. The method, boiled down: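 HepG2 cells transiently transfected with multiplexed GAL4-UAS reporter units read out chimeric NR-Gal4 activity. After 24 h compound exposure, reporter mRNA was quantified by RT-PCR, 6-FAM labeling, HpaI digestion and capillary electrophoresis, relative to DMSO.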
Sequence of Estrogen receptor (Homo sapiens) (P03372 whole entry, looked up, the tested form may be a part): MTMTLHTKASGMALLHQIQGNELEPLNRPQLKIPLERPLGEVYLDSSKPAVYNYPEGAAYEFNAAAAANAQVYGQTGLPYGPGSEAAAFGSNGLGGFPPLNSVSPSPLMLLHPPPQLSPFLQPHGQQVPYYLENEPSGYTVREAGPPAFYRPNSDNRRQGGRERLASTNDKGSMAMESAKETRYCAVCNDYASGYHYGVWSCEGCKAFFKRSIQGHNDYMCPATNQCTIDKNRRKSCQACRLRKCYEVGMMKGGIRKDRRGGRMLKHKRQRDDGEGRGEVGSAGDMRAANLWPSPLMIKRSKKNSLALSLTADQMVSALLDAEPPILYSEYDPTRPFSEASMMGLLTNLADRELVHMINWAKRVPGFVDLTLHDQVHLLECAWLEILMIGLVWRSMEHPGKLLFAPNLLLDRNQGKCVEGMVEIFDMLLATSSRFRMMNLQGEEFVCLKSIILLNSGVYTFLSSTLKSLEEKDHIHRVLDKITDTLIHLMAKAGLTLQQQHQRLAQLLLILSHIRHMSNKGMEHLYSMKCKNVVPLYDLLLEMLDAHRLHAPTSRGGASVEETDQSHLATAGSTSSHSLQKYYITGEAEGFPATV

A short description of assay [7]: ATG_M_19_TRANS: Attagene TRANS-FACTORIAL HepG2 Assay for M19 Transcription Factor (Internal Marker) (AID 2282974; active = hit-call score of the fitted dose curve at least 0.9, where 1 is the maximum). The note with it: HepG2 Attagene TRANS-FACTORIAL M19 internal marker reporter. In outline: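 Background-control readout: after 24 h chemical exposure of transfected HepG2 carrying GAL4-driven reporter units, RNA was reverse-transcribed, amplified, fluorescently labeled and sized by capillary electrophoresis; gain-of-signal fit against DMSO.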

For assay [8], the target named is Estrogen-related receptor gamma (Homo sapiens) (UniProt P62508). Kind of assay: ATG_ERRg_TRANS: Attagene TRANS-FACTORIAL HepG2 Assay for human Estrogen-Related Receptor gamma (ERRg) (AID 2282977; active = hit-call score of the fitted dose curve at least 0.9, where 1 is the maximum;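 also: hits increase reporter signal over DMSO so potencies reflect activators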). To be noted: HepG2 Attagene TRANS reporter, ERRg transactivation. The method, boiled down:
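HepG2 cells transiently transfected with multiplexed GAL4-UAS reporter units and chimeric NR-Gal4 constructs were exposed to test chemicals for 24 h. Reporter mRNA was measured by RT-PCR, 6-FAM primer extension, HpaI digestion and capillary electrophoresis; gain-of-signal versus DMSO.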

For assay [9], the target named is X-box-binding protein 1 (Homo sapiens) (UniProt P17861). Kind of assay: ATG_Xbp1_CIS: Attagene CIS-FACTORIAL HepG2 Assay for human X-box Binding Protein 1 (XBP1) (AID 2282972). The note with it: HepG2 XBP1 cis-element reporter, Attagene multiplex; actives raise or lower the signal. In outline: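 After a 24-hour chemical exposure of HepG2 cells carrying cis-regulated reporters, reporter mRNA levels are assessed. Quantification uses RT-PCR, 6-FAM labelling and capillary electrophoresis. Gain- or loss-of-signal is fitted against DMSO.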
Sequence of X-box-binding protein 1 (Homo sapiens) (P17861 whole entry, looked up): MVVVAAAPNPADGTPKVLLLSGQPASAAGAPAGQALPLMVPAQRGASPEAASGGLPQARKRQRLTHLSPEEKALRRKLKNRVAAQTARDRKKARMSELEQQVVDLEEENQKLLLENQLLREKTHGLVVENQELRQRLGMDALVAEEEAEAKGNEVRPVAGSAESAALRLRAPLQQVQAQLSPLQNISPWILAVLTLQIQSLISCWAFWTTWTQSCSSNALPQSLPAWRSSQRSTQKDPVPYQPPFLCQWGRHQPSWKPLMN

Assay [10] is described as follows: ATG_GAL4_TRANS: Attagene TRANS-FACTORIAL HepG2 Assay for GAL4 (Internal Marker) (AID 2282976; active = hit-call score of the fitted dose curve at least 0.9, where 1 is the maximum). The note with it: HepG2 Attagene TRANS GAL4 internal marker reporter. The method, boiled down:
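Background-control readout: GAL4-UAS reporter transcript in transiently transfected HepG2 cells after 24 h compound exposure. Measured by RT-PCR, 6-FAM primer extension, HpaI digest and capillary electrophoresis; gain-of-signal fit versus DMSO.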

Sequence of Estrogen-related receptor gamma (Homo sapiens) (P62508 whole entry, looked up, the tested form may be a part): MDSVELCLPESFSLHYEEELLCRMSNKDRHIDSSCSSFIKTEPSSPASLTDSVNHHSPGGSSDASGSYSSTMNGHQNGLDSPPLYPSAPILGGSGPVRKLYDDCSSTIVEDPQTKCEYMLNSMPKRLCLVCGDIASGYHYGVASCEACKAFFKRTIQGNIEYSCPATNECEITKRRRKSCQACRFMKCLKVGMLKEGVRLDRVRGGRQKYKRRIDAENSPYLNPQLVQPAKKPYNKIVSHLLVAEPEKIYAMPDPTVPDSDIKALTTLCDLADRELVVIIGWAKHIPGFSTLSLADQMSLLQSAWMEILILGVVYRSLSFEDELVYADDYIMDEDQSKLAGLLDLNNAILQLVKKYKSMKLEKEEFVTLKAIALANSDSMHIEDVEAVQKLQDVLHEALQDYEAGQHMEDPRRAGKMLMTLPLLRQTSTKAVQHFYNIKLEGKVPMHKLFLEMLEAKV

One may read the AC50 as the concentration giving half of the maximal activity seen. With `FC(F)(I)C(F)(F)C(F)(F)C(F)(F)C(F)(F)C(F)(F)I`, the figures for the concentration at half-maximal activity (AC50) in [1], in [5] and in [6] were 11.1 µM (active), 45.5 µM (active) and 5.93 nM (active), respectively. Further, the molecule was called inactive in assay [2], in assay [3], in [4], in assay [7] and in assay [8].

With `COCC(C)OCC(C)O` (stereo not given), the result in [1], in [2], in assay [3], in assay [4] and in assay [9] was inactive.

`CC(C)(C)c1ccc(O)c(C(C)(C)C)c1`: the call in assay [1], in assay [2], in [3], in assay [4], in assay [6] and in [9] was inactive. In addition, the call in assay [8] was inactive. Besides, the concentration at half-maximal activity (AC50) in assay [5] was 4.79 µM (active).

`Cc1cc(CCN2CCN(c3nsc4ccccc34)CC2)cc2c1NC(=O)CC2(C)C`: the call in assay [1], in assay [2], in assay [3], in [5], in assay [6] and in assay [8] was inactive. Besides, the AC50 in [4] is 4.92 µM (active); in [9], 11 µM (active).

For the molecule `Oc1cc2ccccc2c2ccccc12`, the result in [1], in [2], in assay [3], in [4], in assay [6] and in assay [10] was inactive.

Consider `Cc1oc(-c2ccccc2)nc1CCOc1ccc(C[C@H](Nc2ccccc2C(=O)c2ccccc2)C(=O)O)cc1`, for which the outcome in assay [1], in [2], in assay [3], in assay [6] and in assay [10] was inactive. The AC50 in assay [4] was 16.6 µM (active).

For `Nc1cccc2c(N)cccc12`, the result in [1], in [2], in assay [3], in assay [4], in [5] and in assay [6] was inactive.

For `CCCCCCCCCCCCN1CCCC1=O`, the result in [1], in assay [2], in assay [3], in assay [4] and in assay [6] was inactive.

Take `c1ccc2cc3c(ccc4ccccc43)cc2c1`: the outcome in [1], in [2], in assay [3], in assay [4], in [5] and in [9] was inactive. In assay [10], the outcome was inactive. In addition, the figures for the AC50 in [4] and in [6] were 7.85 µM (active) and 2.44 µM (active) [middle of 4 runs], respectively.

On to `CCOC(=O)CC(O)(CC(=O)OCC)C(=O)OCC`, for which the call in assay [1], in assay [2], in assay [3], in assay [4], in [5] and in [6] was inactive. Also, the molecule was classed as inactive in assay [10].

In the case of `O=[N+]([O-])c1ccc(O)cc1`, the molecule was classed as inactive in assay [1], in [2], in [3], in [4], in assay [6] and in [9]. Further, the result in assay [10] was inactive.

On to `ClC1=C(Cl)C(Cl)(Cl)C(Cl)=C1Cl`, for which the AC50 is 15.4 µM (active) in assay [1]; 15 µM (active) in [2]; 14.7 µM (active) and 7.29 µM (active) in assay [4]; 15.1 µM (active) and 11.1 µM (active) in assay [6]; 13.4 µM (active) and 7.05 µM (active) in assay [9]. Also, the call in [1], in assay [2] and in [3] was inactive.

As for `CCCCC[C@H](O)CC(=O)CCc1ccc(O)c(OC)c1`, the call in assay [1], in [2], in assay [3], in assay [5], in [6] and in assay [10] was inactive. The molecule was classed as inactive in [8]. In addition, the AC50 in assay [4] was 27.7 µM (active).

As to `O=C(/C=C/c1ccc(O)cc1)CC(=O)/C=C/c1ccc(O)cc1`, the molecule was called inactive in [1], in assay [2], in assay [3], in assay [5], in [6] and in [8]. Also, in assay [4], the half-maximal activity concentration (AC50) was 5.76 µM (active).

Regarding `O=c1c(-c2ccc(O)cc2)coc2cc(O)ccc12`, the AC50 in [1] was 27.9 µM (active). Moreover, the call in assay [1], in [3], in assay [5] and in assay [10] was inactive.

On to `CCN(CC)CCNc1ccc(CNC=O)c2sc3ccc(OC)cc3c(=O)c12`, for which the molecule was called inactive in assay [1], in assay [2] and in assay [3]. Moreover, the AC50 in assay [4] is 0.689 µM (active); in assay [6], 1050 nM (active); in assay [9], 0.766 µM (active); in [10] it was 3.36 µM (active).
